# Measurements as given in PubChem BioAssay (Tox21).
# Inconclusive results are not listed. Entries that show only a call come without a potency. Unmarked numbers belong to inactive results. The source made the active and inactive calls. Calls come from the whole dose curve.
# Target: Thyrotropin receptor (Homo sapiens) (UniProt P16473)
# Test: qHTS assay to identify small molecule agonists of the thyroid stimulating hormone receptor (TSHR) signaling pathway (AID 1224843); note: nearly all actives have a fitted effect of over 45% in size
# Settings: TSHR-HEK293 cells, cAMP HTRF, agonist mode, 30 min; series mostly up to 92.4 µM; activation: at the top concentration
# From the text: National Center for Advancing Translational Sciences [NCATS]
# NIH Chemical Genomics Center [NCGC]
# U.S. Environmental Protection Agency [EPA]
# National Institutes of Environmental Health Sciences [NIEHS]
# National Toxicology Program [NTP]
# U.S. Food and Drug Administration [FDA]
# TSHR is the receptor for thyrotropin (thyroid stimulating hormone or TSH), a member of the glycoprotein hormone family. TSH is released by the anterior pituitary gland and is the main regulator of thyroid gland growth and development. Upon binding circulating thyrotropin, a G-protein signal cascade activates adenylyl cyclase and […] cAMP concentration is increased. cAMP is a key second messenger involved extensively in cellular signal transduction pathways associated with the majority of G-protein coupled receptors (GPCRs). The activation of these GPCRs by neurotransmitters, lipids, nucleotides, peptides and hormones results in the activation or the inhibition of plasma membrane-bound adenylate cyclase through heterotrimeric G-proteins. A cell-based TSHR assay was used to screen the Tox21 10K library for compounds that can modulate TSHR in agonist mode.
# Tox21 Assay Protocol Summary:
# TSHR-Hek293 cells were dispensed at 800 cells/4uL/well in 1536-well white plates using a Multidrop dispenser. […] The plates were incubated at room temperature for 30 min. 2.5 ul/well of cAMP-d2 and 2.5ul/well of anti-cAMP-cryptate was added respectively into the assay plates using a Flying Reagent Dispenser. After 1 hr incubation at room temperature, the fluorescence intensity in the plates was measured using an Envision plate reader. Each test compound was measured at 15 concentrations and in triplicates.
# Chain of Thyrotropin receptor (Homo sapiens) (P16473 whole entry, looked up): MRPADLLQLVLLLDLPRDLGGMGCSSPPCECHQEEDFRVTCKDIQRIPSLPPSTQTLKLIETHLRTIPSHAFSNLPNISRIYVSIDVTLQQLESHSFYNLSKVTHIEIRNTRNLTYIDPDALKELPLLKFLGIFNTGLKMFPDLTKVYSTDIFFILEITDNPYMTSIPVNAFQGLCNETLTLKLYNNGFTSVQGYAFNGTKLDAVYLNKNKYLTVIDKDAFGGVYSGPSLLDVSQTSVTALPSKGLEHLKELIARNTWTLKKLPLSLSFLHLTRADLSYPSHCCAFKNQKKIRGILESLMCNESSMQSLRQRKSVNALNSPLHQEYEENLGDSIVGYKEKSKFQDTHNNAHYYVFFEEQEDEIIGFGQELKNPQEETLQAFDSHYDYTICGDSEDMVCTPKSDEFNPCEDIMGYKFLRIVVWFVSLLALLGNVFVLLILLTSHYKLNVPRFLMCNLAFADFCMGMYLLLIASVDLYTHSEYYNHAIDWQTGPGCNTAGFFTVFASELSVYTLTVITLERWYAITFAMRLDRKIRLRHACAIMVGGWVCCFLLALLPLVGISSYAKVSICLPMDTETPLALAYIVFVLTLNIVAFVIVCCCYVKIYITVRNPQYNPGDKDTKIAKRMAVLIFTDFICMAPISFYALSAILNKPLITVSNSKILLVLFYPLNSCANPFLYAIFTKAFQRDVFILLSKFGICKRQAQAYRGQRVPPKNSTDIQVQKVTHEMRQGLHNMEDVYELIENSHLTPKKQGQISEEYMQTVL
Compound,Potency,activation
CC[N+](=O)[O-],inactive,
C[C@]12CC[C@H](O)CC1=CC[C@@H]1[C@@H]2CC[C@]2(C)C(=O)CC[C@@H]12,inactive,
CC(C)c1cccc(C(C)C)c1O,inactive,
Clc1cnc(Oc2ccc(Oc3ncc(Cl)cc3Cl)cc2)c(Cl)c1,inactive,
Cc1cccc(C)c1N,inactive,
Nc1ncc([N+](=O)[O-])s1,inactive,
O=C(O)C1C(C(=O)O)C2(Cl)C(Cl)=C(Cl)C1(Cl)C2(Cl)Cl (stereo not given),,-1.69%
Nc1nc(N)nc(NC2CC2)n1,inactive,
CCOP(=S)(OCC)Oc1cc(C)nc(C(C)C)n1,inactive,
Nc1cccc(Cl)c1,inactive,
C=CCN=C=S,inactive,
Cl/C=C/Cl,inactive,
CC(=O)C1CCOC1=O (stereo not given),inactive,
Cc1cccc(N)c1C,inactive,
OCc1ccco1,inactive,
CC(C)(C)C(=O)CCl,inactive,
CN(C)NC(=O)CCC(=O)O,inactive,
OCC(O)CCl (stereo not given),inactive,
N#Cc1cccc(C#N)c1,inactive,
CNC(=O)O/N=C/C(C)(C)S(C)=O (stereo not given),inactive,

Compound,Potency,activation
CN(C)C(=O)Nc1cccc(C(F)(F)F)c1,inactive,
CNC(=O)O/N=C(\SC)C(=O)N(C)C,inactive,
O=[N+]([O-])c1ccc(Cl)c(Cl)c1,inactive,
CC(=O)/C=C/c1ccccc1,inactive,
C=CC(=O)OCC(CC)CCCC (stereo not given),inactive,
Cl[C@H]1OCCO[C@@H]1Cl,inactive,
CNC(=O)O/N=C/C(C)(C)SC,inactive,
O=P1(NCCCl)OCCCN1CCCl (stereo not given),inactive,
Sc1ccccc1,inactive,
CCOc1ccc(N)cc1,inactive,
C=CC#N,inactive,
[N-]=[N+]=CC(=O)OC[C@H](N)C(=O)O,inactive,
O=C(O)c1cc(Oc2ccc(C(F)(F)F)cc2Cl)ccc1[N+](=O)[O-],inactive,
NNc1ccccc1,inactive,
O=C(O)CCCc1ccc(N(CCCl)CCCl)cc1,inactive,
O=[N+]([O-])c1cc([As](=O)(O)O)ccc1O,inactive,
N#CN=C(N)N,inactive,
FC(F)(F)c1ccc(Cl)cc1,inactive,
N#Cc1ccccn1,,-7.79%
OC[C@@H](O)[C@H]1O[C@@H]2O[C@H](C(Cl)(Cl)Cl)O[C@@H]2[C@H]1O,inactive,
